Measured values from the supplement of paper PMC8975748.
Counter-ions that a name gives are not always drawn. ± gives the standard deviation of the averaged measurements.

Legend:
[1] = test system: Saccharomyces cerevisiae BY4741 SeMeCo community; experiment: mean cell size (pixel area) (pixels); higher = larger cells; settings: 10 µM; 24 h; SM minimal medium
In short: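 Mean cell pixel area per well was measured in a four-plasmid fluorescent community of Saccharomyces cerevisiae BY4741, where every plasmid complements one auxotrophy and carries a fluorescent marker. Cells from an overnight preculture at OD600 = 1.0 were diluted to OD600 = 0.3 and dispensed at 70 µl into 384-well plates acoustically predosed with drug to a final 10 µM in SM medium. Incubation lasted 24 h, followed by paraformaldehyde fixation, automated confocal imaging and analysis in Harmony. Reported figures are averaged over 3 replicates. Same SeMeCo high-content imaging drug screen: Selleck FDA-approved drugs at 10 µM, 24 h in SM medium, 384-well plates, 3 replicates.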

[2] = test system: Saccharomyces cerevisiae BY4741 SeMeCo community; experiment: z-score of prototroph abundance vs DMSO median; higher = larger share of this subpopulation than in DMSO controls; settings: 10 µM; 24 h; SM minimal medium; subpopulation (auxotrophy): Prototroph
In short: (§1)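 A Saccharomyces cerevisiae BY4741 community carried four plasmids, each restoring one auxotrophy and encoding a distinct fluorescent protein. It was pre-grown overnight to OD600 1.0, diluted to 0.3, and 70 µl was added to 384-well plates acoustically predosed with library drugs (10 µM final), then grown 24 h in minimal SM medium. Cells were paraformaldehyde-fixed and imaged by automated confocal microscopy, with single-auxotroph fluorescent strains setting thresholds and autofluorescence correction. Each subpopulation's abundance was scored as a z-score against the vehicle-well median.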

[3] = test system: Saccharomyces cerevisiae BY4741 SeMeCo community; experiment: z-score of subpopulation abundance vs DMSO median, subpopulation auxotrophic for M; higher = larger share of this subpopulation than in DMSO controls; settings: 10 µM; 24 h; SM minimal medium; subpopulation (auxotrophy): M
In short: as §1

[4] = test system: Saccharomyces cerevisiae BY4741 SeMeCo community; experiment: z-score of subpopulation abundance vs DMSO median, subpopulation auxotrophic for U; higher = larger share of this subpopulation than in DMSO controls; settings: 10 µM; 24 h; SM minimal medium; subpopulation (auxotrophy): U
In short: as §1

[5] = test system: Saccharomyces cerevisiae BY4741 SeMeCo community; experiment: z-score of subpopulation abundance vs DMSO median, subpopulation auxotrophic for LU; higher = larger share of this subpopulation than in DMSO controls; settings: 10 µM; 24 h; SM minimal medium; subpopulation (auxotrophy): LU
In short: as §1

[6] = test system: Saccharomyces cerevisiae BY4741 SeMeCo community; experiment: z-score of subpopulation abundance vs DMSO median, subpopulation auxotrophic for LM; higher = larger share of this subpopulation than in DMSO controls; settings: 10 µM; 24 h; SM minimal medium; subpopulation (auxotrophy): LM
In short: as §1

[7] = test system: Saccharomyces cerevisiae BY4741 SeMeCo community; experiment: z-score of subpopulation abundance vs DMSO median, subpopulation auxotrophic for HM; higher = larger share of this subpopulation than in DMSO controls; settings: 10 µM; 24 h; SM minimal medium; subpopulation (auxotrophy): HM
In short: as §1

[8] = test system: Saccharomyces cerevisiae BY4741 SeMeCo community; experiment: z-score of subpopulation abundance vs DMSO median, subpopulation auxotrophic for HU; higher = larger share of this subpopulation than in DMSO controls; settings: 10 µM; 24 h; SM minimal medium; subpopulation (auxotrophy): HU
In short: as §1

[9] = test system: Saccharomyces cerevisiae BY4741 SeMeCo community; experiment: z-score of subpopulation abundance vs DMSO median, subpopulation auxotrophic for UM; higher = larger share of this subpopulation than in DMSO controls; settings: 10 µM; 24 h; SM minimal medium; subpopulation (auxotrophy): UM
In short: as §1

[10] = test system: Saccharomyces cerevisiae BY4741 SeMeCo community; experiment: z-score of subpopulation abundance vs DMSO median, subpopulation auxotrophic for HL; higher = larger share of this subpopulation than in DMSO controls; settings: 10 µM; 24 h; SM minimal medium; subpopulation (auxotrophy): HL
In short: as §1

[11] = test system: Saccharomyces cerevisiae BY4741 SeMeCo community; experiment: z-score of subpopulation abundance vs DMSO median, subpopulation auxotrophic for HLU; higher = larger share of this subpopulation than in DMSO controls; settings: 10 µM; 24 h; SM minimal medium; subpopulation (auxotrophy): HLU
In short: as §1

[12] = test system: Saccharomyces cerevisiae BY4741 SeMeCo community; experiment: z-score of subpopulation abundance vs DMSO median, subpopulation auxotrophic for HLM; higher = larger share of this subpopulation than in DMSO controls; settings: 10 µM; 24 h; SM minimal medium; subpopulation (auxotrophy): HLM
In short: as §1

[13] = test system: Saccharomyces cerevisiae BY4741 SeMeCo community; experiment: z-score of subpopulation abundance vs DMSO median, subpopulation auxotrophic for HUM; higher = larger share of this subpopulation than in DMSO controls; settings: 10 µM; 24 h; SM minimal medium; subpopulation (auxotrophy): HUM
In short: as §1

[14] = test system: Saccharomyces cerevisiae BY4741 SeMeCo community; experiment: z-score of subpopulation abundance vs DMSO median, subpopulation auxotrophic for LUM; higher = larger share of this subpopulation than in DMSO controls; settings: 10 µM; 24 h; SM minimal medium; subpopulation (auxotrophy): LUM
In short: as §1

[15] = test system: Saccharomyces cerevisiae BY4741 SeMeCo community; experiment: z-score of subpopulation abundance vs DMSO median, subpopulation auxotrophic for HLUM; higher = larger share of this subpopulation than in DMSO controls; settings: 10 µM; 24 h; SM minimal medium; subpopulation (auxotrophy): HLUM
In short: as §1

[16] = test system: Saccharomyces cerevisiae BY4741 SeMeCo community; experiment: z-score of subpopulation abundance vs DMSO median, subpopulation auxotrophic for H; higher = larger share of this subpopulation than in DMSO controls; settings: 10 µM; 24 h; SM minimal medium; subpopulation (auxotrophy): H
In short: as §1

[17] = test system: Saccharomyces cerevisiae BY4741 SeMeCo community; experiment: z-score of subpopulation abundance vs DMSO median, subpopulation auxotrophic for L; higher = larger share of this subpopulation than in DMSO controls; settings: 10 µM; 24 h; SM minimal medium; subpopulation (auxotrophy): L
In short: as §1

Structure (SMILES)	mean cell size [1]	z-score of prototroph abundance [2]	z-score of subpopulation abundance [3]	z-score of subpopulation abundance [4]	z-score of subpopulation abundance [5]	z-score of subpopulation abundance [6]	z-score of subpopulation abundance [7]	z-score of subpopulation abundance [8]	z-score of subpopulation abundance [9]	z-score of subpopulation abundance [10]	z-score of subpopulation abundance [11]	z-score of subpopulation abundance [12]	z-score of subpopulation abundance [13]	z-score of subpopulation abundance [14]	z-score of subpopulation abundance [15]	z-score of subpopulation abundance [16]	z-score of subpopulation abundance [17]
Cc1ncc([N+](=O)[O-])n1CCOC(=O)c1ccccc1 [Metronidazole Benzoate]	12.382 ± 0.0058	0.95	-0.51	-0.16	-1.05	-0.57	0.12	-1	-0.26	-0.69	-1.28	-0.79	-0.37	-1.13	-0.51		
CC1(C)S[C@@H]2[C@H](NC(=O)C(c3ccccc3)S(=O)(=O)O)C(=O)N2[C@H]1C(=O)O (some centres not stated) [Sulbenicillin Sodium]	12.35 ± 0.08	-0.72	0.41	1.09	1.06	-0.34	-0.06	0.51	1.5	0.63	0.86	3.16	0.43	0.65	1.16	1.2	
NCC[C@H](O)C(=O)N[C@@H]1C[C@H](N)[C@@H](O[C@H]2O[C@H](CN)[C@@H](O)[C@H](O)[C@H]2O)[C@H](O)[C@H]1O[C@H]1O[C@H](CO)[C@@H](O)[C@H](N)[C@H]1O [Amikacin disulfate]	11.9 ± 0.14	0.25	-0.8	0.78	0.07	-0.17	-1.21	-0.01	0.57	-0.25	0.12		-0.51			-0.3	0.46
CCC(C)(C)C(=O)O[C@H]1C[C@@H](C)C=C2C=C[C@H](C)[C@H](CC[C@@H]3C[C@@H](O)CC(=O)O3)[C@H]21 [Simvastatin]	11.7 ± 0.28	-1.66	-0.68	0.43	1.71	-0.1	2.47	1.53	0.62	1.65	3.09			1.33	2.55	0.79	-0.13
CCN(CC)CCNC(=O)c1cc(S(C)(=O)=O)ccc1OC [Tiapride Hydrochloride]	12.36 ± 0.12	-1.37	0.16	0.29	1.17		0.84	0.47	0.43	0.93	0.72		0.14		2.52	0.23	0.96
Cc1[nH]cnc1CN1CCc2c(c3ccccc3n2C)C1=O [Alosetron Hydrochloride]	12 ± 0.2	-0.91	0.38	1.4	1.07	0.27		0.97	0.96	0	-0.13		0.46	-0.03	1.5	-0.22	0.02
C#C[C@]1(O)CC[C@H]2[C@@H]3CCc4cc(OC)ccc4[C@H]3CC[C@@]21C [Mestranol]	12.4 ± 0.25	0.82	-1.19	-0.41	-0.19	-0.14	-0.5	-0.49	-0.68	-0.16	-0.61	-0.48	-0.58	-0.31	0.02	-0.4	
O=c1ccn(C2CC(O)C(CO)O2)c(=O)[nH]1 (configuration not stated) [2-deoxyuridine]		0.08	0.17	-1.16	0.31	0.89	0.04	-1.08	-0.82	1.21	0.49		-0.27	0.23	0.04		1.75
Clc1ccc(C(Cn2ccnc2)OCc2ccsc2Cl)c(Cl)c1 (configuration not stated) [Tioconazole]	12.1 ± 0.12	-7.82	-0.92		-0.51	-1.99	3.87	10.2	8.69		3.35			4.03	15.6	19.7	-2.45
COc1ccc2cc3[n+](cc2c1OC)CCc1cc2c(cc1-3)OCO2 [Berberine Sulfate]	12.3 ± 0.28	-0.5	0.74	1.36	-0.21	-0.28	0.24	0.8	0.73	-0.5	0.06		0.71	-0.27		-0.31	-1.84
CC(N)C12CC3CC(CC(C3)C1)C2 (configuration not stated) [Rimantadine]	12.5 ± 0.14	-1.12	0.39	0.97	0.71	0.09	0.19	1.15	1.1	-0.19	0.68			0.08		0.34	0.04
COc1ccc2[nH]c([S@@+]([O-])Cc3ncc(C)c(OC)c3C)nc2c1 [NEXIUM (esomeprazole magnesium)]	12.5 ± 0.14	-0.6	0.2	-0.8	0.11	0.3	0.8	0.68	-1.82	1.91	1.46	1.32	-0.41	0.51	-0.44	3.24	
COc1ccc2cc(CCC(C)=O)ccc2c1 [Nabumetone]	12.5 ± 0.13	1	0.05	0.54	-0.78	-1.42	-0.96	-0.64	-0.41	-1.5	-0.94	-0.91	-0.22	-0.43	-1.51	-1.58	
O=C(c1ccc(OCCN2CCCCC2)cc1)c1c(-c2ccc(O)cc2)sc2cc(O)ccc12 [Raloxifene HCl]	12.2 ± 0.27	0.44	0.58	-1.87	-1.4	1.33	0.58	-1.43		0.66	-0.29			-0.24	-0.56	0.59	1.28
